TGFb inhibitor – qHTS for Inhibitors of TGF-b; HepG2 CAGA-GFP TGF-b/SMAD3 reporter, GFP fluorescence, 18 h; TGF-beta stimulated, 500 pg/mL final; actives 1.2% (n = 410,000); Potency, µM (series often up to 46.1 µM), actives largely listed as inhibitors; AID 588855, 2011; further: nearly all actives have a fitted effect of over 65% in size
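Using HEPG2 CAGA-GFP reporter cells at 1000 cells/well, we pinned test compounds, stimulated with recombinant TGF-beta (500 pg/mL final) and measured total well GFP after 18 h.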
HepG2 viability – qHTS for Inhibitors of TGF-b: Cytotox Counterscreen; HepG2 CAGA-GFP viability, ATP luminescence, 18 h; Potency, µM (titrated, usually from 46.1 µM), hits mostly cytotoxic; AID 588856, 2011; actives 0.76% (n = 410,000)
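HepG2 CAGA-GFP cells (1000/well, DMEM with 1% FBS) received compound, then TGF-beta at 500 pg/mL final, and were incubated 18 hours at 37 degrees C. Viability was read by CellTiter-Glo luminescence. Media-only wells were set as complete cell-killing and DMSO as no toxicity.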
DT40 TDP1 CPT – qHTS for Inhibitors of human tyrosyl-DNA phosphodiesterase 1 (TDP1): qHTS in cells in presence of CPT; chicken DT40 Tdp1-/-;hTDP1 cells + 20 nM CPT, ATP luminescence, 48 h; Potency, µM (top dose mostly 46.2 µM), hits mostly inhibitors; actives 12% (n = 420,000); AID 686979, 2013; further: nearly all actives have a fitted effect of over 55% in size
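Chicken DT40 Tdp1-/- cells stably complemented with human TDP1 were seeded at 400 cells/well in medium containing 20 nM camptothecin, exposed to pin-transferred compounds, and grown at 37 °C for at least 48 hr. Viability was read as ATP luminescence.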
TDP1 cell noCPT – qHTS for Inhibitors of human tyrosyl-DNA phosphodiesterase 1 (TDP1): qHTS in cells in absence of CPT; Potency, µM (doses to about 46.2 µM), actives largely listed as inhibitors; DT40 Tdp1-/- hTDP1 cells, no CPT, ATP luminescence, 48 h; actives 15% (n = 420,000); further: nearly all actives have a fitted effect of over 55% in size
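A cellular qHTS used chicken DT40 cells lacking endogenous Tdp1 but carrying stably transfected human TDP1. Compounds were applied without camptothecin, and cell growth kinetics were judged by ATP-dependent luminescence after ≥48 hr.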
IL-1B inflam inh – qHTS for Inhibitors of Inflammasome Signaling: IL-1-beta AlphaLISA Primary Screen; THP-1 LPS/ATP IL-1B secretion, AlphaLISA, 16 h; hits give low values; activity change, % at 57.5 µM; actives 4.7% (n = 360,000); in the data active means activity change below about -50%; inconclusive means mostly about -30% to -49%
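THP-1 cells pretreated 1 hr with compounds (up to 57.5 uM final), then stimulated with LPS (250 ng/mL final) plus ATP (1.25 mM final); secreted IL-1B measured by AlphaLISA after 16 hr, decreased signal indicating inhibition.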
TDP1 inh – qHTS Assay for Inhibitors of Tyrosyl-DNA Phosphodiesterase (TDP1); Tyrosyl-DNA phosphodiesterase 1 (Homo sapiens), Q9NUW8; recombinant TDP1, AlphaScreen DNA substrate cleavage; Potency, µM (doses to about 130 µM), hits mostly inhibitors; actives 0.28% (n = 350,000); further: nearly all actives have a fitted effect of over 40% in size
Target sequence (Q9NUW8 whole entry, looked up): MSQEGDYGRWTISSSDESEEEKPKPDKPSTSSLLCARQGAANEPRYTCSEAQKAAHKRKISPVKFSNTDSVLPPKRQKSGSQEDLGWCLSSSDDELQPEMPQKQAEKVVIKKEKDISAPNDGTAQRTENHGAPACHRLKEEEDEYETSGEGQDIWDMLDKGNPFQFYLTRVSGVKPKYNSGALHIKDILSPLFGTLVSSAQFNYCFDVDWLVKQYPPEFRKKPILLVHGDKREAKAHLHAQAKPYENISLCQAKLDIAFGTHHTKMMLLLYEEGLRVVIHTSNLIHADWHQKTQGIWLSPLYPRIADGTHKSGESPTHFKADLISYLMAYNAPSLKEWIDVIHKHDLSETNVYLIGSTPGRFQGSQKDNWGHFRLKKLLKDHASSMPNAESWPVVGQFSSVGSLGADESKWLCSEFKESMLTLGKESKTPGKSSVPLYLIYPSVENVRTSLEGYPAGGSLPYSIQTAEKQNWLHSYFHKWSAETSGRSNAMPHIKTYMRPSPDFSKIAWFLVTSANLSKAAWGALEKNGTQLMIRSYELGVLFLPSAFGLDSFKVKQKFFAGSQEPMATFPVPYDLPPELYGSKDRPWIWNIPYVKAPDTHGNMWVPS
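Tdp1 1 nM final; 15 min RT w/ cpd; substrate 15 nM, 5 min; beads 10 ug/ml, 10 min; AlphaScreen read. Neg ctrl: no enzyme.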
Hits are given with their value; – = inactive; ? = inconclusive; · = no result given; [ ] = another dose, or the depositor's remark. The list is not random: actives were taken first. Their share in the collection is about 19%. Unless noted, the call rests on the fitted dose curve; in most records, active means well fitted curve in the direction sought with a large enough effect; inconclusive means small, poorly fitted or top-dose-only effect, or another doubt; inactive means no such curve, though single readings can be large; an effect the other way counts as inactive or inconclusive.

SMILES	TGFb inhibitor	HepG2 viability	DT40 TDP1 CPT	TDP1 cell noCPT	IL-1B inflam inh	TDP1 inh
CCCN(CCC)c1nc(NC2CCN(C(=O)OCC)CC2)nc(OC)n1	?	–	16µM	21µM	–	–
CC(C)Oc1ccc(C(=O)Nc2cccc(S(=O)(=O)N3CCCC3)c2)cc1	–	–	29.1µM	20.6µM	?	–
COc1ccc2c(c1)c1c(c(=O)n(-c3cccc(Cl)c3)c(=O)n1CC(=O)N1CCCC1)n2C	?	–	23µM	?	·	–
CN1/C(=C\P(=O)(N(C)C)N(C)C)C(C)(C)c2ccccc21	?	–	5.8µM	3.7µM	–	–
CC(NC(=O)CCSc1nc(-c2ccco2)cc(C(F)(F)F)n1)c1ccccc1 (centres undefined)	–	–	13µM	?	–	–
CNC(=O)COc1coc(CN2CCN(c3ccccc3F)CC2)cc1=O	–	–	–	–	–	–
Cc1coc2c(C)c3oc(=O)c(CCC(=O)N4CCCCC4)c(C)c3cc12	?	–	13µM	16.4µM	·	–
O=C(c1cccs1)N1C[C@@H](O)[C@H](n2cc(-c3ccc(F)cc3)nn2)C[C@@H]1c1ccc(Cl)cc1	?	–	?	23.1µM	–	·
Cc1cc2cc3c(cc2nc1SCc1ccc(C(=O)O)cc1)OCCO3	–	–	–	–	–	–
CC(C)C1(C)NC(c2ccc3c(c2)OCO3)=CC(c2ccccc2O)N1 (centres undefined)	–	–	?	12.6µM	·	–
CCc1cc(Cn2nc(-c3ccccc3)cc2C(=O)NCc2cccs2)on1	?	–	16.4µM	?	-72.6	–
CC(=O)C1=C(O)CC(c2ccccc2)CC1=NCCc1c(C)[nH]c2ccc(C)cc12 (centres undefined)	–	–	?	?	–	–
N=c1n(CCN2CCOCC2)c2ccccc2n1Cc1ccccc1Br	–	–	?	?	–	–
CN(CC(=O)Oc1ccc(-c2nnco2)cc1)S(=O)(=O)c1ccc(F)cc1	–	–	–	–	–	·
CC1CCCC(NC(=O)C2CCN(S(=O)(=O)c3cccc4nonc34)CC2)C1C (centres undefined)	–	–	–	–	–	–
Cc1noc(C)c1-c1ccc(C(=O)NC2CCCCC2)c2occc12	–	–	16µM	15µM	–	·
CC(=O)c1ccc(N2CCN(Cc3cc(=O)n4c(-c5ccccc5)csc4n3)CC2)cc1	?	–	?	21µM	–	·
O=c1[nH]c(-c2ccccc2F)nc2c1sc(=S)n2Cc1ccccc1	–	–	?	?	–	–
CC(C)C[C@@H](CC(=O)N[C@@H](CCC(=O)O)CC(=O)O)NC(=O)[C@@H]1CCCC[C@H]1NC(=O)C[C@@H](NC(=O)C[C@H](Cc1ccccc1)NC(=O)[C@@H]1CCCC[C@H]1N)C(C)C	·	·	·	·	·	–
C/C(=N/NC(=O)c1cc2ccccc2cc1O)c1ccco1	?	–	25.9µM	13µM	–	–
CCCCOc1ccc(/C=N/NC(=S)Nc2cccc(C)c2C)cc1	–	–	?	?	–	–
CSc1ncccc1C(=O)OCC(=O)NC1CCCCC1	–	–	–	–	–	–
O=C1[C@H]2[C@@H](c3ccc(Cl)cc3)N3C(=O)N(c4cccc(Cl)c4)C(=O)[C@@]3(Cc3ccccc3)[C@H]2C(=O)N1C1CCCCC1	?	–	10µM	12µM	–	–
Cc1ccc(CN(Cc2cc3cccc(C)c3[nH]c2=O)C(=S)NCCCN(C)C)cc1	–	–	?	?	-77	–
Cc1ccc(CNC(=O)Cn2c(=O)n(-c3ccccc3)c(=O)c3c2c2cc(C)ccc2n3C)cc1	?	–	–	–	·	–
SMILES	TGFb inhibitor	HepG2 viability	DT40 TDP1 CPT	TDP1 cell noCPT	IL-1B inflam inh	TDP1 inh
COCCCn1c(=O)/c(=C\c2ccccc2OC(F)F)s/c1=C(/C#N)C(=O)NC(C)C	–	–	–	–	–	–
CCNC(=O)N1CCOCC1	–	–	–	6.31µM	–	–
CCN(CC)CCCNc1ncnc2ccccc12	–	–	–	–	–	–
CCCc1cc(=O)oc2cc(OCC(=O)NCCc3c[nH]c4ccc(OC)cc34)ccc12	–	–	16µM	15µM	–	·
Cc1ccc2cccc(NC(=O)c3ccc(-c4ccc(Br)cc4)o3)c2n1	–	–	–	–	·	–
CC(=O)c1sc2nc(C)c3c(c2c1N)CCCC3	–	–	–	?	·	–
Cc1c(C(=O)N2CCCCCC2)sc2ncnc(NCC3CCCO3)c12 (centres undefined)	·	·	–	–	·	·
CCCC(=O)N1CCc2cc(OC)c(OC)cc2C1COc1ccc2c(C)cc(=O)oc2c1 (centres undefined)	–	–	?	13µM	·	–
COc1ccc(N(CC(=O)Nc2cccc(N(C)S(C)(=O)=O)c2)S(=O)(=O)c2ccc(C)cc2)cc1	–	–	?	?	–	–
COc1ccc(-c2nc(CSCC(=O)NCc3ccc4c(c3)OCO4)c(C)o2)cc1OC	–	–	?	?	–	–
COC(=O)CCCC1=CC2=C(c3ccccc3)C(=O)C(C)(OC(=O)C3CCCC3)C(=O)C2=CN1CC1CC1 (centres undefined)	–	–	–	–	–	–[12.3 µM]
COc1ccc(CCNc2ncnc3[nH]ncc23)cc1OC	–	–	15µM	15µM	–	–
CCCc1ccc2oc(C(=O)N(C)Cc3cnccn3)c(C)c2c1	?	–	?	?	–	·
COc1cc(NC(=O)c2cc3c(C)nc4ccccc4c3o2)cc(OC)c1OC	–	–	8.2µM	11.6µM	–	–
COCCn1c(=NC(=O)CCS(=O)(=O)c2ccccc2)sc2cc(F)ccc21	–	–	18µM	21µM	–	–
CCCc1c(C(=O)N/N=C(\C)c2ccccc2O)nnn1-c1nonc1N	–	–	8.2µM	8.2µM	–	·
Cc1ccc(C(=O)N2CC(C)OC(C)C2)cc1S(=O)(=O)N1CCCCC1 (centres undefined)	–	–	?	?	–	–
CCC(Sc1nc2ccccc2c2nc(-c3ccccc3)nn12)C(=O)Nc1cccc(OC)c1 (centres undefined)	–	–	?	18µM	·	–
NC(=O)COC(=O)c1ccc(Cl)c(S(=O)(=O)N(Cc2ccccc2)c2ccc(Cl)cc2)c1	16µM	–	–	–	–	–
